# Data reported in PubChem BioAssay AID2513 (National Center for Advancing Translational Sciences (NCATS), 2010).
# Results filed as inconclusive are left out. Activity calls are given as the source filed them. The call rests on the fitted dose curve; in most records, active means well fitted curve in the direction sought with a large enough effect; inconclusive means small, poorly fitted or top-dose-only effect, or another doubt; inactive means no such curve, though single readings can be large or run the other way.
# Assay: Counterscreen Assay for Enhancers of SMN2 Splice Variant Expression: Modulation of SMN1 Expression for Probe SAR
# Details: HEK293 SMN1-luciferase reporter, luminescence, 30-36 h; series mostly up to 46.1 µM; activity change, negative = inhibition: at the top concentration
# Description: NIH Chemical Genomics Center [NCGC] NIH Molecular Libraries Probe Production centers Network [MLPCN] MLPCN Grant: R03 MH084179-01 Assay Submitter (PI): Elliot Androphy NCGC Assay Overview: Spinal muscular atrophy (SMA) is caused by insufficient levels of the survival motor neuron protein SMN. The SMN locus on chromosome 5q13 contains two inverted copies of SMN called SMN1 and SMN2 which are 99% identical at the amino acid level. SMN1 is a fully functional protein and SMN2 skips exon 7 90% of the time. Skipping of exon 7 produces non-functional protein product. 10% of the SMN2 protein includes exon 7 and is fully functional. In the SMA disease state, mutations in the SMN1 locus are the cause of the disease state. Because only 10% of SMN2 is of the fully functional form, it is not sufficient to overcome the deficiency produced by the loss of the SMN1 product. A therapy that either increase the amount of SMN2 product made or to increase the inclusion of exon 7 has been proposed for the treatment of SMA. We have designed an assay to identify small molecules that can increase the amount of functional SMN2 product by appending a luciferase reporter gene after the native SMN2 gene, such that inclusion of exon 7 in the expressed product places the luciferase sequence in frame, thus generating functional luciferase enzyme. As a counterscreen for nonspecific modulators of expression, we have run compounds through a similar assay that measures expression of an SMN1-luciferase chimera.
# NCGC Assay Protocol Summary: This screen utilizes a luciferase reporter gene assay, combining the promoter with the major portion of the native SMN1 cDNA (exons 1 -7, intron 8 , exon 8 fused to luciferase) stably expressed in HEK293 cells. Compounds that increase luciferase signal presumably enhance expression of the functional SMN1 splice variant. Passaging media contained DMEM w/ glutamax (+phenol red) 10% FCS, 1x pen/strep, 200 ug/ml hygro, 1x sodium pyruvate. Assay media contained DMEM w/ glutamax (-phenol red) 10% FCS, 1x pen strep, 1x pyruvate Sequence, Parameter, Value, Description (1) Cells, 5 uL, 2000 cells/well, 1536 TC treated White solid bottom plate (2) Time, 10-12 hours, 37C 5% CO2 (3) Compound, 23 nl, MLSMR Library (4) Control Compound, 23 nL, Sodium butyrate st 4.5mM (final) conc (5) Time, 30-36 hours, 37C 5% CO2 (6) Reagent, 3 ul, One Glo (TM) from Promega (7) Time, 5-15 minutes, Room temp (8) Detector, Viewlux: luminescent read, 60 second integration, high speed 2x binning Keywords: Spinal muscular atrophy, SMA, SMN2, high throughput screening, MLSMR, MLPCN, NIH Roadmap, qHTS and NCGC
Structure (SMILES),"activity change, negative = inhibition",Potency
NC(=O)C1CCN(c2nc(-c3ccccc3C(F)(F)F)cs2)CC1,-17.9% (inactive),–
NC(=O)C1CCN(c2nc(-c3ccc4occc(=O)c4c3)cs2)CC1,-29.9% (inactive),–
NC(=O)C1CCN(c2nc(-c3ccccc3N)cs2)CC1,-8.38% (inactive),–
NC(=O)C1CCN(c2nc(-c3ccccc3Br)cs2)CC1,-7.81% (inactive),–
CN(C)C(=O)c1cccc(-c2csc(N3CCC(C(N)=O)CC3)n2)c1,3.37% (inactive),–
NC(=O)C1CCN(c2nc(-c3ccccc3-c3ccccc3)cs2)CC1,-13% (inactive),–
NC(=O)C1CCN(c2nc(-c3cccc(Cl)c3)cs2)CC1,-3.66% (inactive),–
Cn1ccc2cc(-c3csc(N4CCC(C(N)=O)CC4)n3)ccc21,-22.7% (inactive),–
CC(=O)c1ccc(-c2csc(N3CCC(C(N)=O)CC3)n2)cc1,-12.7% (inactive),–
CS(=O)(=O)c1ccccc1-c1csc(N2CCC(C(N)=O)CC2)n1,-12.4% (inactive),–
NC(=O)C1CCN(c2nc(-c3ccc4c(c3)OCCO4)cs2)CC1,–,19.4 µM (active)
CN(C)c1ccccc1-c1csc(N2CCC(C(N)=O)CC2)n1,5.97% (inactive),–
COc1ccc(-c2csc(N3CCC(C(N)=O)CC3)n2)cc1,-28.5% (inactive),–
NC(=O)C1CCN(c2nc(-c3cc4ccccc4o3)cs2)CC1,-20.8% (inactive),–
Cc1noc(C)c1-c1csc(N2CCC(C(N)=O)CC2)n1,22.9% (inactive),–
NC(=O)C1CCN(c2nc(-c3ccccc3F)cs2)CC1,-41% (inactive),–
CS(=O)(=O)c1cccc(-c2csc(N3CCC(C(N)=O)CC3)n2)c1,-9.05% (inactive),–
CC(=O)c1cccc(-c2csc(N3CCC(C(N)=O)CC3)n2)c1,-21.4% (inactive),–
NC(=O)C1CCN(c2nc(-c3cccnc3)cs2)CC1,-8.52% (inactive),–
NC(=O)C1CCN(c2nc(-c3cccc(N)c3)cs2)CC1,-4.38% (inactive),–
NC(=O)C1CCN(c2nc(-c3ccc4ccccc4c3)cs2)CC1,-13.3% (inactive),–
Brc1ccc(-c2csc(N3CCCCC3)n2)cc1,-25.7% (inactive),–
NC(=O)C1CCN(c2nc(-c3cccs3)cs2)CC1,-20.2% (inactive),–
